PubChem BioAssay (Tox21)
Values without a mark were called inactive. Inconclusive results are not listed. Where a call stands in place of a potency, no number is given. Calls of active or inactive are those of the source. The call rests on the fitted dose curve; in most records, active means well fitted curve in the direction sought with a large enough effect in the repeat runs; inconclusive means weak or mixed curves; inactive means no such curve, though single readings can be large; an effect the other way counts as inactive or inconclusive.

Legend:
[1] = qHTS RealTime-Glo MT Cell Viability Assay in HepG2 cells - 40 hour (AID 1224870); further: nearly all actives have a fitted effect of over 50% in size
Outline: (§1)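 HepG2 cells mixed with RealTime-Glo MT reagents (NanoLuc plus cell-permeant prosubstrate) were seeded at 600 cells/well, incubated 5 h at 37 C/5% CO2, then pinned with compounds in DMSO; nonlytic luminescence tracked viability during 40 h treatment.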

[2] = A CellTox Green Cytotoxicity Assay to monitor cytotoxicity in HEK293 cells - 40 hour (AID 1224871); further: nearly all actives have a fitted effect of over 45% in size
Outline: (§2)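 HEK293 cells premixed with CellTox Green dye were seeded at 600 cells/well and left 5 h at 37 C/5% CO2 before pin transfer of 23 nL compound in DMSO. Fluorescence from dye bound to dead-cell DNA was read during 40 h treatment.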

[3] = qHTS RealTime-Glo MT Cell Viability Assay in HEK293 cells - 16 hour (AID 1224872); further: top concentration of the series differs between compounds; nearly all actives have a fitted effect of over 50% in size
Outline: (§3)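 Quantitative high-throughput screen of the Tox21 10K library in HEK293: cells and RealTime-Glo reagents plated together, compound added at 5 h, luminescence monitored through 40 h at 37 C.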

[4] = qHTS RealTime-Glo MT Cell Viability Assay in HepG2 cells - 8 hour (AID 1224873); further: nearly all actives have a fitted effect of over 55% in size
Outline: as §1

[5] = A CellTox Green Cytotoxicity Assay to monitor cytotoxicity in HEK293 cells - 24 hour (AID 1224875); further: series mostly up to about 77 µM; nearly all actives have a fitted effect of over 45% in size
Outline: as §2

[6] = A CellTox Green Cytotoxicity Assay to monitor cytotoxicity in HepG2 cells - 16 hour (AID 1224876); further: nearly all actives have a fitted effect of over 45% in size
Outline: (§4)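 HepG2 cells were seeded together with the CellTox Green dye at 600 cells/well, left 5 h at 37 C/5% CO2, then given compounds in DMSO. Fluorescence from dye bound to dead-cell DNA was read repeatedly over 40 h of treatment at 37 C.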

[7] = qHTS RealTime-Glo MT Cell Viability Assay in HepG2 cells - 32 hour (AID 1224877); further: nearly all actives have a fitted effect of over 55% in size
Outline: (§5)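 Compound treatment began 5 h after plating HepG2 cells (600/well) with NanoLuc luciferase and prosubstrate. Plates stayed at 37 C for 40 h; luminescence was captured at six time points, 0 h through 40 h.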

[8] = A CellTox Green Cytotoxicity Assay to monitor cytotoxicity in HepG2 cells - 40 hour (AID 1224879); further: nearly all actives have a fitted effect of over 40% in size; further: potency means the concentration at half of the fitted maximal effect
Outline: as §4

[9] = qHTS RealTime-Glo MT Cell Viability Assay in HEK293 cells - 0 hour (AID 1224880); further: top concentration of the series differs between compounds; nearly all actives have a fitted effect of over 45% in size
Outline: (§6)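 HEK293 cells mixed with RealTime-Glo reagents (NanoLuc plus cell-permeant prosubstrate) at 600 cells/well, preincubated 5 h at 37 C/5% CO2, then given 23 nL compound in DMSO. Nonlytic luminescence from viable cells was read at 0, 8, 16, 24, 32 and 40 h.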

[10] = A CellTox Green Cytotoxicity Assay to monitor cytotoxicity in HEK293 cells - 32 hour (AID 1224881); further: nearly all actives have a fitted effect of over 40% in size
Outline: as §2

[11] = A CellTox Green Cytotoxicity Assay to monitor cytotoxicity in HepG2 cells - 0 hour (AID 1224882); further: nearly all actives have a fitted effect of over 35% in size
Outline: as §4

[12] = A CellTox Green Cytotoxicity Assay to monitor cytotoxicity in HEK293 cells - 8 hour (AID 1224884); further: nearly all actives have a fitted effect of over 35% in size
Outline: as §2

[13] = qHTS RealTime-Glo MT Cell Viability Assay in HepG2 cells - 16 hour (AID 1224885); further: nearly all actives have a fitted effect of over 50% in size
Outline: as §5

[14] = qHTS RealTime-Glo MT Cell Viability Assay in HEK293 cells - 24 hour (AID 1224886); further: top concentration of the series differs between compounds; nearly all actives have a fitted effect of over 50% in size
Outline: as §3

[15] = qHTS RealTime-Glo MT Cell Viability Assay in HEK293 cells - 8 hour (AID 1224887)
Outline: as §6

[16] = A CellTox Green Cytotoxicity Assay to monitor cytotoxicity in HEK293 cells - 16 hour (AID 1224888); further: nearly all actives have a fitted effect of over 35% in size
Outline: as §2

[17] = qHTS RealTime-Glo MT Cell Viability Assay in HepG2 cells - 0 hour (AID 1224889); further: nearly all actives have a fitted effect of over 50% in size
Outline: as §5

[18] = A CellTox Green Cytotoxicity Assay to monitor cytotoxicity in HepG2 cells - 24 hour (AID 1224878); further: nearly all actives have a fitted effect of over 45% in size
Outline: as §4

[19] = A CellTox Green Cytotoxicity Assay to monitor cytotoxicity in HepG2 cells - 32 hour (AID 1224883); further: nearly all actives have a fitted effect of over 50% in size
Outline: as §4

[20] = qHTS RealTime-Glo MT Cell Viability Assay in HEK293 cells - 40 hour (AID 1224874); conditions: RealTime-Glo luminescence; max response: active compounds read low; further: nearly all actives have a fitted effect of over 50% in size
Outline: as §6

Structure (SMILES) | Potency [1] | Potency [2] | Potency [3] | outcome [4] | Potency [5] | Potency [6] | Potency [7] | Potency [8] | outcome [9] | Potency [10] | Potency [11] | Potency [12] | outcome [13] | Potency [14] | Potency [15] | Potency [16] | Potency [17] | Potency [18] | Potency [19] | max response [20] [%]
NC/C=C/C(=O)O | inactive | inactive | inactive | inactive | inactive | inactive | inactive | inactive | inactive | inactive | inactive | inactive | inactive | inactive | inactive | inactive | inactive |  |  | 
O=C1CCCCC1C1CCCCC1 (stereo not drawn) | inactive | inactive | inactive | inactive | inactive | inactive | inactive |  | inactive | inactive | inactive | inactive | inactive | inactive | inactive |  | inactive | inactive | inactive | 
CCCCc1ccc2nc(NC(=O)OC)[nH]c2c1 | inactive | inactive | inactive | inactive | inactive | inactive | inactive | 338 nM (active) | inactive | inactive | inactive | inactive | inactive | inactive | inactive | inactive | inactive | inactive | inactive | 
C=C(C)C(=O)OCCOP(=O)(O)O | inactive | inactive | inactive | inactive | inactive | inactive | inactive | inactive | inactive | inactive | inactive | inactive | inactive | inactive | inactive |  | inactive |  | inactive | 
O=Cc1ccc(O)c(O)c1O | inactive | inactive | inactive |  | inactive | inactive | inactive |  | inactive | inactive | inactive | inactive | inactive | inactive | inactive | inactive | inactive |  |  | 1.24
CCCCCCCCCC/C=C/C#N | inactive | inactive | inactive | inactive | inactive | inactive | inactive | inactive | inactive | inactive | inactive | inactive | inactive | inactive | inactive | inactive | inactive | inactive | inactive | 
CC(C)C1=CC2=CC[C@@H]3[C@](C)(CCC[C@@]3(C)C(=O)O)[C@H]2CC1 | inactive | inactive |  | inactive | inactive | inactive | inactive | inactive | inactive | inactive | inactive | inactive | inactive | inactive | inactive |  | inactive | inactive | inactive | 3.7
CCCCC(CC)COC(=O)COc1cc(Cl)c(Cl)cc1Cl (stereo not drawn) | inactive | inactive | inactive | inactive | inactive | inactive | inactive | inactive | inactive | inactive | inactive | inactive | inactive | inactive | inactive | inactive | inactive | inactive | inactive | 
CNCCC(Oc1ccccc1OC)c1ccccc1 (stereo not drawn) | inactive | inactive | inactive | inactive | inactive | inactive | inactive | inactive | inactive | inactive | inactive | inactive | inactive | inactive | inactive |  | inactive | inactive | inactive | 
Cc1cn([C@@H]2O[C@H](CO)[C@@H](O)[C@@H]2F)c(=O)[nH]c1=O | inactive | inactive | inactive | inactive | inactive |  | inactive | inactive | inactive | inactive | inactive | inactive | inactive |  | inactive | inactive | inactive | inactive | inactive | 
CCCCN1C[C@H](O)[C@@H](O)[C@H](O)[C@H]1CO | inactive | inactive |  | inactive | inactive | inactive | inactive | inactive | inactive | inactive | inactive | inactive | inactive |  | inactive |  | inactive | inactive | inactive | 5.15
CC(C)O | inactive | inactive | inactive | inactive | inactive |  | inactive | inactive | inactive | inactive | inactive | inactive | inactive | inactive | inactive |  | inactive |  | inactive | 
COc1cc(C)ccc1C(C)C | inactive | inactive | inactive | inactive | inactive | inactive | inactive | inactive | inactive | inactive | inactive | inactive | inactive | inactive | inactive | inactive | inactive |  | inactive | 
